RE007 growth inh – less growth of the S. pombe RE007 Vpr strain; S. pombe RE007 Vpr strain, BacTiter-Glo ATP luminescence, 24 h; Potency, µM (top dose mostly 92.2 µM), for inactives: at the top dose activity change, negative = less growth, hits mostly inhibitors; actives 0.21% (n = 360,000); active = well fitted falling curve with a large enough effect; inconclusive = small, poorly fitted or top-dose-only effect; inactive = no such curve, though single readings can be large or run the other way; note: potency is the fitted concentration of half-maximal effect; % is set by controls: 0 for no effect and ±100 for the full control effect; nearly all actives have a fitted effect of over 50% in size
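Fission yeast RE007 carrying one integrated HIV-1 vpr copy, seeded at OD 0.01 in PMG+AL medium with 23 nL pinned compound. Grown 24 h at 30 degrees; viability read by BacTiter-Glo luminescence after 5 min.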
Cycloheximide cs – counter-screen for Shiga toxin inhibitors: cycloheximide protein synthesis inhibition | cell reporter, cycloheximide protein synthesis inhibition counterscreen | max response, % | actives 12% (n = 300,000); in the data active = max response mostly above about 13%, no sharp cut-off; inactive = mostly below about 14%; note: read at 38.3 µM for the half of the compounds with a filed dose; 0% is about no effect
Shiga toxin inh – Shiga toxin inhibition. Vero cells, Shiga toxin protein synthesis inhibition reporter. inhibition, % at 38.7 µM. actives 9.2% (n = 290,000). AID 2315; in the data active = inhibition mostly above about 28%, no sharp cut-off; inactive = mostly below about 43%; note: 0% is about no effect
FBPA Giardia inh – blocks Giardia fructose-bisphosphate aldolase activity; A8B2U2; purified Giardia FBPA; Potency, µM (doses to about 59.6 µM), for the others: at the highest dose activity, negative = inhibition, usual class: inhibitors; actives 0.71% (n = 290,000); note: potency is the fitted concentration of half-maximal effect; % is set by controls: 0 for no effect and ±100 for the full control effect; nearly all actives have a fitted effect of over 55% in size
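40 nM FBPA preincubated 10 min at RT with compound (up to 57.5 uM final), then substrate plus GAPDH/TPI/NAD/arsenate coupling and diaphorase/resazurin added. Fluorescence read after 20 min at RT, 525/598 nm.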
LmPK inhibitor – LmPK (Leishmania mexicana) enzyme inhibition; purified LmPK, Kinase-Glo ATP luminescence, 1 h; Potency, µM (titrated, usually from 57.5 µM), for the others: at the highest dose activity change, negative = inhibition, usual class: inhibitors; Q27686; AID 1721; actives 0.37% (n = 290,000); note: potency is the fitted concentration of half-maximal effect; % is set by controls: 0 for no effect and ±100 for the full control effect
Target sequence (Q27686 whole entry, looked up): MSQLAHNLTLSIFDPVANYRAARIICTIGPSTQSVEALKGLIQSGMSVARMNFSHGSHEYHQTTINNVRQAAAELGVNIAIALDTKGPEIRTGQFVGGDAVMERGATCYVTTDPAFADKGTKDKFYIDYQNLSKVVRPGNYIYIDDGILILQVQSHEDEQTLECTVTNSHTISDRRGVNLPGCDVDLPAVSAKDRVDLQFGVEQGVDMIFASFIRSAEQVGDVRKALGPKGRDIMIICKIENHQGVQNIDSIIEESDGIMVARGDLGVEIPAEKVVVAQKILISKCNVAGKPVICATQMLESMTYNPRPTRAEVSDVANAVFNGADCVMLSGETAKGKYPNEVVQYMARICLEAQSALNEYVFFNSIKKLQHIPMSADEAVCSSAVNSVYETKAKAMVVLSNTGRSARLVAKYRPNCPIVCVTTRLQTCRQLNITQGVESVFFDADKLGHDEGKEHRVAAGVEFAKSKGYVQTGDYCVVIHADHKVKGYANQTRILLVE
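ATP generated from ADP (0.1 mM) and PEP (0.5 mM) by 0.1 nM LmPK over 1 h at room temperature (pH 7.2 imidazole buffer) was detected by coupled luciferase luminescence. Values were normalized to uninhibited and no-enzyme wells.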
TbPYK inhibitor – inhibitors of Trypanosoma brucei pyruvate kinase; Potency, µM (doses to about 76.8 µM), inactives show at the highest dose activity, negative = inhibition, most hits filed as inhibitors; TbPYK enzyme, Kinase-Glo Plus ATP luminescence, 45 min; actives 0.12% (n = 410,000); AID 624173; note: potency is the fitted concentration of half-maximal effect; % is set by controls: 0 for no effect and ±100 for the full control effect; nearly all actives have a fitted effect of over 50% in size
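Activity of T. brucei pyruvate kinase was followed by Kinase-Glo Plus luminescence after the enzyme reacted 45 min at room temperature with 130 uM ADP (final) and substrate. Test compounds were added before ADP at multiple concentrations.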
Starred values were filed as active, the others as inactive; ? = inconclusive; nt = no result given; [ ] = dose if it differs, or a comment. This excerpt belongs to a sample that is enriched for hits. Unless noted, calls come from the whole dose curve; as a rule, active = well fitted curve in the direction sought with a large enough effect; inconclusive = small, poorly fitted or top-dose-only effect, or another doubt; inactive = no such curve, though single readings can be large; an effect the other way counts as inactive or inconclusive.

SMILES	RE007 growth inh	Cycloheximide cs	Shiga toxin inh	FBPA Giardia inh	LmPK inhibitor	TbPYK inhibitor
O=c1[nH]c2ccccc2nc1-c1ccc(Cl)cc1	-5%	18*	52*	-9%	-4%	4%
Nc1nc(Cl)cc(Nc2ccccc2Cl)n1	-6%	12*	18	0%	4%	5%
O=C1/C(=C\c2ccc([N+](=O)[O-])cc2)CCc2ccccc21	-10%	26*	9	1%	?	-21%
Cc1cc2c(NC(=O)Nc3ccccc3)cccc2nn1	3%	5	20	5µM*	4%	3%
CCC1CCc2c(sc(NC(=O)c3ccco3)c2C(N)=O)C1 (centres undefined)	?	30*	96*	-4%	2%	-7%
CCc1nnc(-n2nc(C)cc2-c2ccccc2)n1N	7%	-2	-1	?	-1%	0%
C/C(=N\Nc1ccc([N+](=O)[O-])cc1)c1ccc(O)cc1	1%	37*	45*	-25%	-2%	-1%
CCOc1ccc(C(=O)Nc2nc3ccccc3[nH]2)cc1OCC	-11%	51*	105*	-28%	2%	-5%
Cc1cc2n(n1)CCCN2C(=O)Nc1ccc(Cl)cc1	nt	nt	nt	nt	nt	20%
COc1ccc(NC(=O)Nc2nnc(-c3ccncc3)s2)cc1	-3%	19	26	-9%	-4%	-1%
O=C(Nc1ccc(N2CCCC2)cc1)c1cc(Cl)ccc1Cl	6%	13*	nt	9%	-3%	-28%
COc1ccc(C(=O)/C=C/c2ccc(OC(=O)c3cc(OC)c(OC)c(OC)c3)cc2)cc1	-3%	1	-5	4%	-4%	-3%
CCOc1ccc(NC(=O)CSc2nc(=O)[nH]c3c2CCC3)cc1	nt	nt	nt	nt	nt	-6%
CC(/C=C/c1ccc(OCc2ccccc2)cc1)=N\O	-9%	60*	77*	6%	-9%	5%
COc1ccc(-c2csc(NC3CCCCC3)n2)c(OC)c1	2%	26*	60*	1%	10%	-9%
COCc1nnc(NC(=O)c2sc3ccccc3c2Cl)s1	?	44*	91*	-11%	-7%	-8%
Cc1ccc(-n2c(=O)c3sccc3n(CC(=O)NC3CCCCC3)c2=O)cc1	23%	12	112*	4%	-5%	3%
COc1ccc(OCCn2cnc3ccccc32)cc1	11%	9.5*	33*	-3%	-3%	-3%
CCc1cc(=O)[nH]c(SCc2nc(-c3cccc(Cl)c3)no2)n1	nt	nt	nt	nt	nt	-6%
COC(=O)c1cc(NC(=O)Cc2ccccc2[N+](=O)[O-])cc(C(=O)OC)c1	2%	5	-13	3%	2%	1%
C/C(CC(=O)NC1CCCCC1)=N\NC(=O)c1ccccn1	-14%	39*	64*	-7%	-6%	2%
CCc1ccc(C(=O)c2cn(CC(=O)Nc3ccc4c(c3)OCO4)c3ccc(CC)cc3c2=O)cc1	nt	nt	nt	nt	nt	-1%
O=C(Nc1nc(-c2ccccc2)cs1)c1ccc(Br)o1	?	32*	107*	1%	-1%	-18%
Cc1ccc(C(=O)c2ccccc2C(=O)OCC(=O)Nc2cccc([N+](=O)[O-])c2)cc1	3%	-2	-11	-17%	1%	-2%
O=C(Nn1cnc2ccccc2c1=O)c1ccc([N+](=O)[O-])cc1	7%	-1	-6	8%	-7%	1%
SMILES	RE007 growth inh	Cycloheximide cs	Shiga toxin inh	FBPA Giardia inh	LmPK inhibitor	TbPYK inhibitor
C=CCn1c(SCC(=O)Nc2ccc(F)cc2F)nnc1-c1cnccn1	-10%	26*	45*	nt	-8%	7%
CC(=O)Nc1ccc(NC(=O)CCN2C(=O)c3ccccc3C2=O)cc1	-11%	2	nt	6%	2%	0%
CCCCc1ccc(NC(=O)CSc2nc3ccccc3nc2N2CCCCC2)cc1	nt	nt	nt	nt	nt	-3%
Cc1ccccc1-c1noc(C23CC4CC(CC(C4)C2)C3)n1	4%[3.69 µM]	-1	-5	5%	-1%	nt
COc1cccc(NC(=S)N2CCn3cccc3C2c2cccnc2)c1 (centres undefined)	4%	6	33*	3%	-3%	-3%
Cc1ccc(C(=O)[C@H](C)CN2CCCCC2)cc1	nt	nt	nt	nt	nt	0%
Cc1cc2c(s1)c1cnn(Cc3ccc(C(F)(F)F)cc3F)c(=O)c1n2C	nt	-6	-8	nt	nt	nt
CCOC(=O)N1CCN(S(=O)(=O)c2ccc(C(=O)N(CCN(C)C)c3nc4ccc(Cl)cc4s3)cc2)CC1	10%	27*	110*	nt	-3%	5%
CCc1nc2nc(C)cc(Nc3cc(Cl)ccc3C)n2n1	nt	nt	nt	nt	nt	-6%
CCCCc1oc2ccc(NS(C)(=O)=O)cc2c1C(=O)c1ccc(OCCCN(CCCC)CCCC)cc1	nt	nt	nt	nt	nt	-8%
CCN(CC)C(=S)SCC(=O)Nc1nc(=O)c2ccccc2s1	6%	18*	22	-12%	-7%	3%
Cc1ccc(NC(=O)Cc2ccc(-n3c(C)nc4cccnc43)cc2)cc1C	nt	nt	nt	nt	nt	-5%[15.4 µM]
CCOc1ccccc1C(=O)OCC(=O)Nc1ccc(OC(F)F)cc1	1%	17*	42	-6%	2%	-1%
Cc1ccc(NC(=O)CSc2ncnc3c2sc2ccccc23)cc1C	nt	nt	nt	nt	nt	4%
CN=c1scc(C)n1/N=C/c1ccc2c(c1)OCO2	?	28*	69*	-1%	16µM*	2%
Clc1ccccc1Cn1nnc2c(Nc3ccccc3)ncnc21	19%	16*	79	-2%	3%	6%
CCC(C)NC(=O)c1sc2nc(C)c(C(=O)Nc3ccc(C)cc3C)c(-c3ccc(NC(C)=O)cc3)c2c1N (centres undefined)	nt	nt	nt	nt	nt	-4%
COc1ccc2c(c1)CC/C(=C\C=C\c1ccccc1OC)C2=O	-9%	38*	89*	?	0%	-9%
O=S(=O)(c1ccccc1)c1ccc(N2CCCCCC2)cc1	6%	21*	nt	8%	0%	-3%
Cc1cc(C)c2[nH]c(C(=O)Nc3ccc4c(c3)OCO4)cc2c1	-12%	16*	46	-29%	3%	-26%
CC(CN1CCOCC1)C(Cc1ccccc1)(Cc1ccccc1)C(=O)N1CCCC1 (centres undefined)	nt	nt	nt	nt	nt	-12%[157 µM]
CCCc1cc(-c2n[nH]c(=S)n2-c2cccc(C)c2)cs1	-1%	7	-3	-1%	?	?
Oc1[nH]c2ccccc2c1N=Nc1ccccc1Cl	-12%	nt	nt	nt	nt	-2%
Cc1nc2cnc(N3CCOCC3)nc2n(Cc2ccc(F)cc2)c1=O	nt	nt	nt	6%	nt	nt
CCCCCSc1nc2sc3c(c2c(=O)n1-c1ccc(OC)cc1)CCN(C(C)=O)C3	nt	nt	nt	nt	nt	-1%
COCCNc1ncnc2ccc(-c3cccc(OC)c3)cc12	nt	nt	nt	0%	nt	nt
Cc1ccc(S(=O)(=O)CC(=O)Nc2nc3ccccc3s2)cc1	-19%	-2	2	9%	1%	6%

Compound activity from PubChem.
